# Reference: publication PMC5540273 (PLoS ONE, 2017)
# How the values were obtained:
# Conditions in all cases: concentration: 1 μM, replicates: in singlicate; n = 1
# KIT = tested on: KIT
# LATS1 = tested on: LATS1
# LATS2 = tested on: LATS2
# LCK = tested on: LCK
# LIMK1 = tested on: LIMK1
# LIMK2 = tested on: LIMK2
# LKB1 = tested on: T1, LKB1
# T1 construct: gene STK11
# LOK = tested on: T2, LOK
# T2 construct: gene STK10
# LRRK2 = tested on: LRRK2
# LTK = tested on: LTK
# 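Also: KINOMEscan kinase panel screen.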
SMILES,%Inh (KIT) [%],%Inh (LATS1) [%],%Inh (LATS2) [%],%Inh (LCK) [%],%Inh (LIMK1) [%],%Inh (LIMK2) [%],%Inh (LKB1) [%],%Inh (LOK) [%],%Inh (LRRK2) [%],%Inh (LTK) [%]
COc1cc2ncn(-c3cc(OCC4CCCO4)c(C(N)=O)s3)c2cc1OC (stereo not shown) [GSK204607],16,0,10,7,0,16,0,96.9,0,11
Cc1cccc(-c2cc(Nc3ccncc3)c3ccccc3n2)n1 [GSK223675],19,0,22,9,0,0,7,0,0,0
NC(=O)c1nnc2ccccc2c1N,10,0,0,0,0,5,0,10,75,0
Fc1cc(Cl)ccc1Nc1ccnc2cc(-c3ccc(CN4CCCCC4)o3)ccc12 [GW560116],61,3,0,35,0,0,0,0,0,8
Cc1cccc(-c2nc(Nc3ccc4[nH]ncc4c3)c3ccccc3n2)n1 [GW857175],3,1,50,10,6,2,14,19,15,0
Cc1cc(NCC(c2ccccc2)c2ccccc2)nc(NCc2ccc(C(F)(F)F)cc2)n1 [GW497681],6,0,5,0,0,9,12,0,0,0
Cc1cccc(-c2nc(Nc3ccncc3)c3ccccc3n2)n1 [GW855857],10,3,0,9,12,5,18,37,0,21
Cc1cccc(-c2nc(Nc3cccc(C(N)=O)c3)c3ccccc3n2)n1 [GW876019],0,8,0,20,0,9,0,21,73,40
CCCc1ccc(S(=O)(=O)NC2CCN(c3ccnc(Nc4ccc(F)cc4)n3)C2)cc1 (stereo not shown) [GSK1379715],12,0,0,0,14,0,0,0,19,4
O=C(Nc1n[nH]c2nc(-c3nccs3)c(Br)cc12)C1CCCC1 [SB-742609],7,9,0,9,19,0,0,0,35,0
COc1cc2nccc(Nc3ccc(NC(=O)c4ccc(C)cc4)c(O)c3)c2cc1OC.Cl [GW440132],38,0,0,83,4,1,2,0,28,0
CC(C)(C)c1ccc(C(=O)Nc2cn3cc(Cl)ccc3n2)cc1,74,10,0,26,0,0,4,8,0,0
O=c1cc(N2CCOCC2)nc2n(Cc3cccc(Cl)c3Cl)ccn12 [GSK2286295],32,0,13,9,0,0,0,0,31,0
CN(C)CCN(C)C(=O)c1cc(-c2ccncc2)c(-c2ccc(Cl)c(O)c2)o1.Cl.Cl [SB-710397],0,3,0,34,0,0,0,72,0,11
COc1ccccc1CNC(=O)c1cc(C(=O)c2ccccc2C)c[nH]1 [GSK364507],41,0,0,12,8,5,0,0,0,0
Fc1cccc(COc2nnc(-c3ccc4c(c3)CCO4)o2)c1,3,0,0,0,0,0,16,0,4,0
